Activity calls are given as the source filed them. Unless noted, no rule for the calls is given here.
Columns and labels:
[1] = test system: Wnt5a (protein binding on small-molecule microarray); experiment: Wnt5a binders on small-molecule microarray, primary screen, biophysical, 635/667 nm fluorescence (AID 1142); conditions: 635 nm fluorescence, higher = more signal;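 also: fluorescence read at 667 nm with signal to noise per printed feature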
[2] = cell viability in Huh7 cells, primary screen, cytotoxicity control for HCV replication inhibitor project, CellTiter-Glo luminescence, basal, 48 h (AID 1143); conditions: Huh7 HCV replicon, higher = more signal, called active from +8 up or from −8 down;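 also: Huh7 hepatoma cells carrying a hepatitis C replication reporter with no stimulus; test concentration not given here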
[3] = P. aeruginosa biofilm formation inhibitors, primary screen, PAO1 strain, BacTiter-Glo luminescence, LB-PBS (AID 1144); conditions: 12 h, higher = more signal
[4] = CREB reporter modulators without forskolin, primary screen, cell-based, PC12, CRE-LacZ reporter, unstimulated (AID 1145); conditions: no forskolin, luminescence, 4.5 h, higher = more signal, called active from +8 up or from −8 down
[5] = CREB reporter modulators under forskolin, primary screen, cell-based, PC12, CRE-LacZ reporter, forskolin-stimulated (AID 1146); conditions: luminescence, 4.5 h, higher = more signal, called active from +8 up or from −8 down;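 also: PC12 cells with 6xCRE LacZ reporter stimulated by forskolin 10 µM; beta-galactosidase reporter signal reflecting CREB driven transcription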
[6] = molecular target: Streptavidin (Streptomyces avidinii) (UniProt P22629); experiment: streptavidin binders on small-molecule microarray, primary screen, artefact control for SMM compound annotation, biophysical, 635/667 nm fluorescence (AID 1147); conditions: streptavidin binding, higher = more signal;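 also: signal reflects streptavidin binding to arrayed compounds as a control protein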
Sequence of Streptavidin (Streptomyces avidinii) (P22629 whole entry, looked up): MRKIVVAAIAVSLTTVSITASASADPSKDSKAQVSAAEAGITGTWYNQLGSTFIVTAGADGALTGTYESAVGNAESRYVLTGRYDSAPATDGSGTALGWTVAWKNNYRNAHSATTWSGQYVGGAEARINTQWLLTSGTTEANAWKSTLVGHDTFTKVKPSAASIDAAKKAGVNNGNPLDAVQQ

[7] = small-molecule binders of probe aInhba, primary screen, biochemical, small-molecule microarray, 635/667 nm fluorescence (AID 1148); conditions: higher = more signal;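 also: score merges 667nm spot fluorescence with signal-to-noise for antibody binding to printed compounds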
Torsin-1A (Homo sapiens) [8] = molecular target: Torsin-1A (Homo sapiens) (UniProt O14656); experiment: torsin A binders from cell lysate, primary screen, small-molecule microarray, wild-type, 635/667 nm (AID 1149); conditions: COS7 hTOR1A-WT lysate, 635 nm fluorescence, higher = more signal
Sequence of Torsin-1A (Homo sapiens) (O14656 whole entry, looked up): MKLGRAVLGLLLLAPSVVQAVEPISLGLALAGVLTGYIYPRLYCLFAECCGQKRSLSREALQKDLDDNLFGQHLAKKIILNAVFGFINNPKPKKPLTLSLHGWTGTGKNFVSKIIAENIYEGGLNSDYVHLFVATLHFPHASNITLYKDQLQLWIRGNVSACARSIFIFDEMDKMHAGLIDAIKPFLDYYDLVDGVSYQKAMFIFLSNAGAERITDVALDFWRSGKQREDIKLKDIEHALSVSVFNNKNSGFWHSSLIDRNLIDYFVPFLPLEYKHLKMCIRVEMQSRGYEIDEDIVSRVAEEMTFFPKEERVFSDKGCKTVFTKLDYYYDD

Torsin-1A (Homo sapiens) [9] = molecular target: Torsin-1A (Homo sapiens) (UniProt O14656); experiment: small-molecule binders of mutant TOR1A in lysate, primary screen, cell lysate, small-molecule microarray, COS7 lysate, 635/667 nm fluorescence (AID 1150); conditions: COS7 hTOR1A mutant lysate, 635 nm fluorescence, higher = more signal;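 also: score pools 667 nm emission and signal to noise measuring lysate protein binding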
[10] = test system: Sonic hedgehog protein (Shh); experiment: small-molecule binders of Shh protein, primary screen, biochemical, small-molecule microarray, 635/667 nm fluorescence (AID 1151); conditions: small-molecule microarray binding, 635 nm fluorescence; higher = more signal;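 also: Shh protein binding to compounds spotted on small-molecule microarray slides; score combines spot fluorescence intensity with signal-to-noise across triplicate slides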
[11] = E. coli DRC41 culture turbidity changes, primary screen, E. coli filamentation inducer project, strain DRC41, OD650, 48 h (AID 1152);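 also: E. coli MC1000 strain DRC41 lacking acrAB efflux pump and sulA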; conditions: E. coli DRC41 (acrAB sulA), higher = more signal, called active from +8 up or from −8 down
[12] = small-molecule binders of probe aLefty1, primary screen, biochemical, small-molecule microarray, 635/667 nm fluorescence (AID 1153); conditions: higher = more signal;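 also: score merges spot fluorescence with signal-to-noise ratio from the scanned slide images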
[13] = PSAC antagonists in infected red cells, primary screen, cell-based, P. falciparum Indochina, OD700, 1 h (AID 1154); conditions: P. falciparum Indochina infected RBC osmotic lysis, higher = more signal, called active from +8 up or from −8 down
[14] = PSAC antagonists in infected red cells, primary screen, cell-based, P. falciparum Indochina, OD700, 2 h (AID 1155);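 also: lysis reports solute entry through the parasite surface anion channel PSAC; channel blockers reduce lysis of infected cells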; conditions: P. falciparum Indochina infected erythrocytes, osmotic lysis OD700; higher = more signal, called active from +8 up or from −8 down
[15] = osmotic lysis modulators in infected erythrocytes, primary screen, PSAC antagonist project, cell-based, P. falciparum Indochina, OD700, 3 h (AID 1156); conditions: higher = more signal, called active from +8 up or from −8 down
[16] = PSAC antagonists in infected red cells, primary screen, cell-based, P. falciparum Indochina, OD700, 18 h (AID 1157); conditions: P. falciparum Indochina infected erythrocytes, osmotic lysis OD700, 18 h; higher = more signal, called active from +8 up or from −8 down
[17] = modulators of S6 phosphorylation in cells, primary screen, cell-based, A549, cytoblot, luminescence, serum-stimulated (AID 1158); conditions: A549 phospho-S6 cytoblot, 5 h, higher = more signal;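 also: serum-stimulated A549 lung adenocarcinoma cells; signal is phosphorylated S6 detected by cytoblot immunostaining with HRP secondary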
[18] = molecular target: NADPH oxidase 2 (Homo sapiens) (UniProt P04839); experiment: NOX2-dependent H2O2 signal modulators, primary screen, NOX inhibitor project, cell-based, HEK293-NOX2, PMA-stimulated, Amplex Red fluorescence (AID 1159); conditions: 45 min, higher = more signal, called active from +8 up or from −8 down; also: test concentration not given here
Sequence of NADPH oxidase 2 (Homo sapiens) (P04839 whole entry, looked up): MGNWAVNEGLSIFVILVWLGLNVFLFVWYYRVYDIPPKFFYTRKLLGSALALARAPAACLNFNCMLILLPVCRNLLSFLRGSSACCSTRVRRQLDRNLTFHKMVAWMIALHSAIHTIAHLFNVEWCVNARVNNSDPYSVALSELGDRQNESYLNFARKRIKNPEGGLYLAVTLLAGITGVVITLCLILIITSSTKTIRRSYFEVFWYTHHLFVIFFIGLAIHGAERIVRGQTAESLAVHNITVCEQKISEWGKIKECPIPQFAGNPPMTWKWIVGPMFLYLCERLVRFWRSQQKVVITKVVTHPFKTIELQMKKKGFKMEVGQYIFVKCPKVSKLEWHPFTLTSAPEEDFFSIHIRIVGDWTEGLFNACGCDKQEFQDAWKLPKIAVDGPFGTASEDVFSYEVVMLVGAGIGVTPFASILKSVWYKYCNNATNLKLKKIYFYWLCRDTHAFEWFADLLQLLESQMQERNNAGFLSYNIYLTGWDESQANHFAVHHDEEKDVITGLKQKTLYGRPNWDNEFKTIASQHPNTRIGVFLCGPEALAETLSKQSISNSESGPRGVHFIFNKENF

[19] = molecular target: NADPH oxidase 4 (Homo sapiens) (UniProt Q9NPH5); experiment: NOX4-dependent H2O2 signal modulators, primary screen, NOX inhibitor project, cell-based, HEK293-NOX4, tetracycline-induced, Amplex Red fluorescence (AID 1160); conditions: 45 min, higher = more signal, called active from +8 up or from −8 down
Sequence of NADPH oxidase 4 (Homo sapiens) (Q9NPH5 whole entry, looked up): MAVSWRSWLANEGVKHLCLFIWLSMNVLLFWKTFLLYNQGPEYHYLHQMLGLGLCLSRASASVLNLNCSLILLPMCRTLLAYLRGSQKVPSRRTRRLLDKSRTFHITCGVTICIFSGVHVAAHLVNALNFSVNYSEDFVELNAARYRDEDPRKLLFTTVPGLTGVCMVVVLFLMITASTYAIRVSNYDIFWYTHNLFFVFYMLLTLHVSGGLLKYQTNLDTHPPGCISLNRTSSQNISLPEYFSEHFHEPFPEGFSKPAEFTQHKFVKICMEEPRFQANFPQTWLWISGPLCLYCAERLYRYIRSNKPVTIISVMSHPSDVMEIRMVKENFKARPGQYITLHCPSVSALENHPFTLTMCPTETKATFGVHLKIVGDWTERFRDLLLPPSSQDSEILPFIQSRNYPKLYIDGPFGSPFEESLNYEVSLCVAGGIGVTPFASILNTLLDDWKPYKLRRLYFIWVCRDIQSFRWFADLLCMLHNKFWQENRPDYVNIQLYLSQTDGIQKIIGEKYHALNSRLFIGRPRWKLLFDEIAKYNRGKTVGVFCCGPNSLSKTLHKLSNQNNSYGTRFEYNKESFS

[20] = molecular target: NADPH oxidase 5 (Homo sapiens) (UniProt Q96PH1); experiment: NOX5-dependent H2O2 signal modulators, primary screen, NOX inhibitor project, cell-based, HEK293-NOX5, Amplex Red fluorescence (AID 1161); conditions: HEK293-NOX5, ionomycin, 45 min, higher = more signal
Sequence of NADPH oxidase 5 (Homo sapiens) (Q96PH1 whole entry, looked up): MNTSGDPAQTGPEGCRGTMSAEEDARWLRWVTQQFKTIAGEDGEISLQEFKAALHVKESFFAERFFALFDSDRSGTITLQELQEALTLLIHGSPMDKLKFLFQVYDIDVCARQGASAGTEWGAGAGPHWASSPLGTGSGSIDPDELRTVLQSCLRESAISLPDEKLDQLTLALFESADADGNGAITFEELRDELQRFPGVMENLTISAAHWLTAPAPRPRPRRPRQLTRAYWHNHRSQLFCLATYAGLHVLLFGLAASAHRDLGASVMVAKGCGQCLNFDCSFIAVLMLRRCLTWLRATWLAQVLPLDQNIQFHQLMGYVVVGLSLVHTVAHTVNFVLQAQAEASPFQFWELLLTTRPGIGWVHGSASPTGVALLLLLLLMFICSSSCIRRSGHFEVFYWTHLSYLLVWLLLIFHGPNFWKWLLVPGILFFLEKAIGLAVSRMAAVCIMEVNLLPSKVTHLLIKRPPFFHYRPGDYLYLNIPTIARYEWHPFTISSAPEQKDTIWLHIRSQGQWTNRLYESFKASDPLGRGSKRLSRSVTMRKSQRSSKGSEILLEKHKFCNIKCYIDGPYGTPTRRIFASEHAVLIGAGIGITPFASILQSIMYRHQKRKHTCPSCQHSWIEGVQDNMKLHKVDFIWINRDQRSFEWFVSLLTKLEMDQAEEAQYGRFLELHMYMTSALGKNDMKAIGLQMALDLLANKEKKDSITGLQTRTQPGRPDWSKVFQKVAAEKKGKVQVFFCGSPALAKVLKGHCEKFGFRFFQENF

Row | Compound | composite z-score [1] | z-score [2] | z-score [3] | z-score [4] | z-score [5] | composite z-score [6] | composite z-score [7] | composite z-score (Torsin-1A (Homo sapiens) [8]) | composite z-score (Torsin-1A (Homo sapiens) [9]) | composite z-score [10] | z-score [11] | composite z-score [12] | z-score [13] | z-score [14] | z-score [15] | z-score [16] | z-score [17] | z-score [18] | z-score [19] | z-score [20]
1 | Cc1ccc(/C=C/C=O)cc1 | -0.355 | 0.0606 (inactive) | 0.38 (inactive) | -0.141 (inactive) | 0.243 (inactive) | -0.461 | -0.176 | -1.39 | -0.357 | -0.327 | 1.24 (inactive) | -0.22 | 0.248 (inactive) | 0.0672 (inactive) | -0.0637 (inactive) | 0.0324 (inactive) | -0.139 | -0.225 (inactive) | -0.104 (inactive) | 1.17
2 | COC(=O)[C@@]1(CCC(=O)OC(C)(C)C)N=C(c2ccc(OCCCO)cc2)O[C@H]1c1ccccc1 | 0.762 | -3.61 (inactive) | -0.24 (inactive) | 2.25 (inactive) | -2.12 (inactive) | -0.888 | 0.0319 | -0.831 | -0.275 | 0.443 | -1.12 (inactive) | -0.009 | 26 (active) | 14.9 (active) | 2.32 (inactive) | 1.89 (inactive) | 0.197 | -2.39 (inactive) | -0.204 (inactive) | -2.57
3 | COCCCNC(=O)[C@@H]1c2ccccc2C(=O)N(Cc2ccccc2OC)[C@H]1c1ccc(CO)cc1 | 0.924 | -4.79 (inactive) | -2.25 (inactive) | -0.502 (inactive) | 0.715 (inactive) | -0.665 | -0.0136 | 0.825 | -0.206 | 2.03 | 0.876 (inactive) | 0.278 | 1.54 (inactive) | -0.0902 (inactive) | 0.591 (inactive) | -0.631 (inactive) | 2.45 | -1.79 (inactive) | -3.52 (inactive) | -5.09
4 | CS(=O)(=O)CCOC(=O)C1=CC(CCCO)=CC(C2CC2)N(Cc2cc3c(cc2Br)OCO3)C=C1C(=O)OCCS(C)(=O)=O (stereo not given) | 0.0339 | -0.737 (inactive) | -0.453 (inactive) | -0.0424 (inactive) | 0.926 (inactive) | 0.635 | -0.0695 | 0.913 | 1.03 | 0.358 | 0.307 (inactive) | 0.131 | 3.83 (inactive) | 1.02 (inactive) | 0.106 (inactive) | 0.504 (inactive) | 0.404 | -1.56 (inactive) | -0.0814 (inactive) | -1.11
5 | CCN(CC)c1ccc(N2CC=CC34O[C@@H]5C=CCOC(=O)[C@@H]5[C@H]3C(=O)N(CCCCCCO)[C@@H]4C2=O)cc1 (stereo not given in full) | -0.452 | -0.289 (inactive) | -0.593 (inactive) | -0.488 (inactive) | -1.57 (inactive) | -0.881 | -0.154 | 0.914 | 0.339 | -0.326 | 2.74 (inactive) | 0.176 | 2.21 (inactive) | 0.184 (inactive) | 0.404 (inactive) | -0.313 (inactive) | 0.411 | -0.262 (inactive) | 0.301 (inactive) | 1.17
6 | C#CCN1[C@H](/C=C/C2CC2)[C@H](Cc2ccccc2)OC(=O)[C@@H]1Cc1ccccc1 | -0.18 | -3.28 (inactive) | 0.854 (inactive) | 1.04 (inactive) | 1.29 (inactive) | -0.929 | -0.0675 | 0.349 | 0.429 | 1.12 | -0.625 (inactive) | -0.306 | 0.128 (inactive) | 0.224 (inactive) | -0.491 (inactive) | -0.16 (inactive) | 0.0807 | -0.263 (inactive) | -0.367 (inactive) | -1.98
7 | CCOC(=O)C[C@H]1[C@H](OC(=O)c2ccc(C(=O)c3ccccc3)cc2)[C@@H](NC(=O)Cc2ccc(OC)cc2)c2cc(OCCCO)ccc2N1C(=O)c1ccc2ccccc2n1 | 0.112 | 0.0378 (inactive) | -0.193 (inactive) | 0.745 (inactive) | -0.668 (inactive) | 0.619 | 0.158 | -0.202 | 0.561 | 0.671 | 0.378 (inactive) | 0.131 | 3.85 (inactive) | 1.05 (inactive) | -0.392 (inactive) | 0.604 (inactive) | -0.0822 | -1.03 (inactive) | 0.492 (inactive) | 1.53
8 | COC(=O)[C@]1(CCC(=O)OC(C)(C)C)N=C(c2ccc(OCCCO)cc2)O[C@@H]1c1ccccc1 | -0.102 | -4.76 (inactive) | 0.314 (inactive) | 2.39 (inactive) | -0.0673 (inactive) | -0.98 | 0.154 | -0.927 | -0.343 | 0.169 | 0.687 (inactive) | 0.765 | 27.7 (active) | 27.2 (active) | 0.0027 (inactive) | 5.02 (inactive) | -0.406 | -1.93 (inactive) | 0.178 (inactive) | -1.16
9 | CC(CO)N1C(=O)[C@@H]2C3C(=O)OCCC/C=C\[C@H]3OC23C=CCN(CCN2CCOCC2)C(=O)[C@@H]13 (stereo not given in full) | 0.0719 | 0.795 (inactive) | -1.1 (inactive) | -0.476 (inactive) | -0.183 (inactive) | -0.254 | -0.201 | -0.951 | -0.776 | 1.21 | 0.253 (inactive) | -0.348 | 0.901 (inactive) | 0.0448 (inactive) | 1.7 (inactive) | 0.01 (inactive) | 0.0058 | 0.238 (inactive) | -0.398 (inactive) | 1.05

From PubChem BioAssay
